Measured values as given in PubChem BioAssay AID651814 (National Center for Advancing Translational Sciences (NCATS), 2012).
In all, about 2,100 compounds went through this assay and about 590 (28%) were called active. Not shown: some 42% with an inconclusive outcome. This is one part of the list. A number with no mark means an inactive call. Calls follow the shape of the dose curve; as a rule, active = well fitted inhibition curve with a large enough effect; inconclusive = small, poorly fitted or top-dose-only effect; inactive = flat fitted curve, though single readings scatter.

biological target: DNA dC->dU-editing enzyme APOBEC-3F (Homo sapiens) (UniProt Q8IUX4); assay: qHTS for inhibitors of Vif-A3F interactions: Cherry picks; conditions: HeLa A3F-eYFP + Vif (tagged APOBEC3F with the HIV-1 protein that degrades it), eYFP fluorescence, 24 h; also: nearly all actives have a fitted effect of over 70% in size;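 as to max response: % of control where 0% means no effect; active compounds raise eYFP fluorescence by blocking Vif-driven A3F loss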
Procedure, shortened: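 Read-out: yellow fluorescence (ex 488 nm, em 500-530 nm) by laser-scanning cytometer after 24 h compound exposure, several concentrations, at 37 deg C. Cells: HeLa line stably co-expressing Vif and C-terminally eYFP-tagged A3F; MG132 served as positive control.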
Potency is read from the fitted curve at half-maximal effect.

Chain of DNA dC->dU-editing enzyme APOBEC-3F (Homo sapiens) (Q8IUX4 whole entry, looked up): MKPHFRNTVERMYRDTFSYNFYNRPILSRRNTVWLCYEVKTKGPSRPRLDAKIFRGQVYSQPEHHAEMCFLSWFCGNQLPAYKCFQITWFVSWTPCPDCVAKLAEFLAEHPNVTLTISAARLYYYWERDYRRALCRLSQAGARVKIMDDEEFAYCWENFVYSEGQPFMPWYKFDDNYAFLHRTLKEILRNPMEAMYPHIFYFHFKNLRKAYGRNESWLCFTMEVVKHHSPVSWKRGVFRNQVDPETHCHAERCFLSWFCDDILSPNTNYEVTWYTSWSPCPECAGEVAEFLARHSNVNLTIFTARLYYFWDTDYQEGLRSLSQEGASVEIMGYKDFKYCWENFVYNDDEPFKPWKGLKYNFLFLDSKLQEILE

Compound	max response	Potency
CCc1ccc2c(c1)NC(=O)C2(C)Cc1ccccc1Cl (stereo not given)	-19.4%	–
COc1ccc(C2=CC(c3ccc(N(C)C)cc3)n3nnnc3N2)cc1 (stereo not given)	-6.88%	–
CC(C)n1cc(/C=C/c2cc[n+](C)cc2)c2ccccc21	–	1.4 µM (active)
O=C(NCCc1ccccc1Cl)c1ccc(Cn2c(=O)c3cccn3c3cccnc32)cc1	–	20.6 µM (active)
O=C(/C=C/c1ccccc1)Nc1ncn[nH]1	-21.2%	–
CN(C)c1ccc(/C=C2\SC(N3CCCCC3)=NC2=O)cc1	–	16.4 µM (active)
CCOC(=O)C1=C(C)N=c2sc(=Cc3cc(Cl)c(OCC(=O)O)c(Cl)c3)c(=O)n2C1c1cccc(OC)c1 (stereo not given)	–	19.8 µM (active)
O=[N+]([O-])c1ccc(C2=NN(c3ccccc3)C(c3ccco3)C2)cc1 (stereo not given)	–	1.25 µM (active)
CN1CCc2c(sc3c2C(=O)NC(c2ccc(-c4ccc(Cl)cc4)o2)N3)C1 (stereo not given)	-10.4%	–
CC(C)c1cccc(-c2ccc3c(c2)S(=O)(=O)c2cccc(C(=O)NCc4ccccc4)c2C3=O)c1	-28.2%	–
COc1ccc(OC)c(/C=C/c2nc3ccccc3[nH]c2=O)c1	–	18.4 µM (active)
CCCC1=[N+](CC(=O)c2ccc(Br)cc2)CCn2cccc21	-4.77%	–
O=[N+]([O-])c1ccc(N/N=C/c2sc(N3CCOCC3)nc2-c2ccccc2)c(S(=O)(=O)Nc2ccccc2Cl)c1	–	9.2 µM (active)
C1=Cc2ccccc2/C1=C\c1cc2c3c(c1)CCCN3CCC2	–	18.4 µM (active)
CCSC1=NSC2=NC(=O)/C(=C\c3coc4ccccc4c3=O)C(=N)N12	–	18.4 µM (active)
Cc1ccc(S(=O)c2ccc([N+](=O)[O-])c3nonc23)cc1 (stereo not given)	–	18.4 µM (active)
CCOC(=O)COn1c(=O)c(-c2ccc(Br)cc2)[n+]([O-])c2ccccc21	3.1%	–
Cc1ccc(N=C2NC(=O)/C(=C/c3cccn3C)S2)cc1	–	9.94 µM (active)
COc1cc(OC)cc(C(=O)Nc2ccccc2C(=O)NC2CC2)c1	-22.6%	–
CCC(C)Sc1ccc(-c2nc3cc(C)ccn3c2NC2CCCCC2)cc1 (stereo not given)	-4.06%	–

Compound	max response	Potency
COc1ccc(OCCCC(=O)N2CCN(S(=O)(=O)c3cccc(F)c3)CC2)cc1	-3.23%	–
CCC(=C/c1sc2ccc3ccccc3c2[n+]1C)/C=C1\Sc2ccc3ccccc3c2N1C	-0.328%	–
COc1cnc(-c2ccccn2)nc1Oc1ccc(F)cc1F	2.31%	–
CCN(CCCN(C)C)c1ccc(/C=C/c2ccnc3ccccc23)cc1	–	18.4 µM (active)
Cc1cc(-n2c(C)cc(C(=O)CCl)c2C)no1	-21.8%	–
CN(C)c1ccc(/C=C(/C#N)C(=O)Nc2nc3c(s2)CCN(Cc2ccccc2)C3)cc1	–	0.704 µM (active)
CN1C/C(=C\c2ccc(N3CCOCC3)cc2)C(=O)/C(=C/c2ccc(N3CCOCC3)cc2)C1	–	18.4 µM (active)
Cc1cc(N2CCN(C)CC2)ccc1NC(=O)c1c2c(nc3ccccc13)CCN(Cc1ccccc1)C2	-29.2%	–
CN(C)C=Nc1c(Br)cc(Br)c2nonc12	–	14.6 µM (active)
Nc1c(C(=O)C2CC2)sc2nc(-c3cccs3)cc(C(F)(F)F)c12	–	1.64 µM (active)
CC(C)CN(CC(C)C)S(=O)(=O)c1ccc(C(=O)Nc2sc3c(c2C(N)=O)CCN(C(C)C)C3)cc1	–	20.6 µM (active)
N=c1n(CC(=O)c2ccc([N+](=O)[O-])cc2)c2ccccc2n1Cc1ccccc1	–	14.6 µM (active)
C[C@]12CCC[C@H](O1)c1c(cc3c(c1O)C(=O)c1c(O)cc(O)cc1C3=O)O2	–	14.6 µM (active)
c1ccc(Nc2nc(-c3ccccn3)cs2)cc1	-4.92%	–
N#CC1=C(N)Oc2cc(N)ccc2C1c1ccc(F)cc1F (stereo not given)	–	18.4 µM (active)
CCCN1C=CC(=CC=C(C#N)C#N)C=C1	–	15.8 µM (active)
Cc1ccc(NC(=S)NC(=O)c2ccc(F)cc2)cc1S(=O)(=O)Nc1cccc(Cl)c1	-16.8%	–
COc1cc(Cl)c(C)cc1NC(=O)CN1CCN(C(=O)C2CC2)CC1	-14.7%	–
CCN(CC)c1nc(C=Cc2ccc(N(C)C)cc2)c2nccnc2n1	–	1.84 µM (active)
CN(C)CCNc1ccc2ncn3c4ccc(O)cc4c(=O)c1c23	–	20.6 µM (active)

Compound	max response	Potency
COc1ccc(/C=C2\Oc3cc(OC(=O)N4CCOCC4)ccc3C2=O)c(OC)c1	-13.8%	–
Cc1cc(/C=C2\SC(=S)N(Cc3ccco3)C2=O)c(C)n1-c1cccnc1	–	20.6 µM (active)
CC1Sc2ccc(C(=O)NCc3ccccn3)cc2NC1=O (stereo not given)	-4.69%	–
CC(C)(C)C(=O)c1sc2nc(-c3cccs3)cc(C(F)(F)F)c2c1N	–	1.03 µM (active)
CCOC(=O)c1cc2n(c1N)-c1ccccc1C2=O	-16.6%	–
Cc1ccc(-n2c(O)c(/C=C3/C(c4ccccc4)=Nc4ccccc43)c(=O)[nH]c2=O)cc1	-12.3%	–
N#CC(C#N)=C1C=C2C=C(N3CCOCC3)CCC2CC1 (stereo not given)	0.0461%	–
CC(C)OC(=O)c1cc(C(=O)c2cc(F)ccc2O)coc1=N	–	23.1 µM (active)
CCOC(=O)c1cnc(-n2nc(C)cc2C)nc1NNc1nc(-c2ccccc2)cc(-c2ccccc2)n1	6.49%	–
CCN(CC)c1ccc(/C=C/C(=O)c2ccc(Br)cc2)cc1	-4.77%	–
COC(=O)c1sc2nc(CSc3ccc(Br)cc3)[nH]c(=O)c2c1C	-22%	–
COc1ccc2oc(=N)c(C(=O)Nc3ccc(F)cc3)cc2c1	-21%	–
Cc1cccc(-n2c(N)c(-c3nc4ccccc4n3C)c3nc4ccccc4nc32)c1	-0.799%	–
COc1ccc(C(=O)/C=C/Nc2ccc([N+](=O)[O-])cc2C)c(OC)c1	–	13 µM (active)
CN(C)c1ccc2nc3c(=O)[nH]c(=O)nc-3n(CC(O)C(O)C(O)CO)c2c1 (stereo not given)	-2.88%	–
O=C(NC1C/C(=N/O)c2cc3c(cc21)OCO3)C(F)(F)F (stereo not given)	0.0424%	–
CCCCN(C(=O)c1ccc([N+](=O)[O-])s1)c1c(N)n(CCCC)c(=O)[nH]c1=O	3.55%	–
Cc1ccccc1NC(=O)CSC1=C(C#N)C(c2ccsc2)CC(=O)N1 (stereo not given)	-7.98%	–
CCCN(CCC)c1ccc(/C=C/c2ccnc3ccccc23)cc1	–	7.31 µM (active)
C/C(=N\Nc1nc(C)cc(-c2ccccc2)n1)c1ccc(F)cc1	-6.16%	–
